Data on 40 compounds can be found in PubChem BioAssay (Tox21).

Results filed as inconclusive are left out. Where a call stands in place of a potency, no number is given. A number with no mark means an inactive call. Calls of active or inactive are those of the source. Calls follow the shape of the full dose curve.

Beta-2 adrenergic receptor (Homo sapiens), sequence (P07550 whole entry, looked up): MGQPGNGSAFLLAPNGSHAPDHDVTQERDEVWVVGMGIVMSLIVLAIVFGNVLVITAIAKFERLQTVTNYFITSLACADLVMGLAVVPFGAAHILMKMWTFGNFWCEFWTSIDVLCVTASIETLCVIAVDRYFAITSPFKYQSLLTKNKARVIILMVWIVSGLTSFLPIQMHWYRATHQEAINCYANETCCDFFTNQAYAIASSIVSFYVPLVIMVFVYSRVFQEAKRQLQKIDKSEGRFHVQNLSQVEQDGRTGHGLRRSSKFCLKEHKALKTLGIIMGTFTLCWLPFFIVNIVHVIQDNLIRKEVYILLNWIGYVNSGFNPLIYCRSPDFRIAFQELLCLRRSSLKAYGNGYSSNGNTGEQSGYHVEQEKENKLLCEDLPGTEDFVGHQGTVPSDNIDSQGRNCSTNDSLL

The target in the test is Beta-2 adrenergic receptor (Homo sapiens) (UniProt P07550). Nature of the test: Adrenergic beta2 receptor (ADRB2) small molecule antagonists, cell-based qHTS assay (AID 1963592). Also: nearly all actives have a fitted effect of over 50% in size. The note with it: CHO-ADRB2 cells, isoproterenol-stimulated cAMP HTRF ratio, 0.5 h; series mostly up to 92.4 µM. The text has this:
U.S. Tox21 Program National Center for Advancing Translational Sciences [NCATS] Division of Preclinical Innovation [DPI] U.S. Environmental Protection Agency [EPA] National Institutes of Environmental Health Sciences [NIEHS] National Toxicology Program [NTP] U.S. Food and Drug Administration [FDA] Tox21 Assay Overview: Beta adrenergic receptors (Beta-ARs) belong to the G-protein coupled receptor (GPCR) superfamily, includes three subtypes - beta1, beta2, and beta3. Beta1-AR is the predominant receptor subtype expressed in the heart, and beta2-AR is expressed in the kidney, lung, blood vessel and in the heart, and beta3 is found in the adipocytes. Beta1 and 2 ARs couple to Gs protein and elevate cyclic adenosine mono phosphate (cAMP), which activates protein kinase A and leads to the downstream signaling responsible for the physiological actions. Beta-AR agonists or antagonists are the most prescribed therapeutic agents for heart failure and asthma, and these were one of the first target receptors for the rational drug design. Tox21 10K compound library was screened using the cAMP-Gs dynamic assay (Cisbio Bioassays, Shelton, CT) to identify agonists/antagonists of the Gs-coupled human adrenergic, beta2 receptor (ADRB2) in the CHO-ADRB2 cell line (Codex BioSolutions, Inc. Gaithersburg, MD), which stably over-expresses ADRB2. The principle of cAMP-Gs dynamic assay is based on HTRF technology, which facilitates the fluorescence resonance energy transfer (FRET) between donor Europium cryptate and acceptor d2-labeled cAMP. The cAMP generated within cells competes with the red acceptor, d2-labled cAMP, for binding to the monoclonal anti-cAMP-cryptate (Europium donor). An increase in intracellular cAMP leads to the disruption of FRET signal, and the signal is inversely proportional to the cAMP concentration. Propranolol HCl (Sigma-Aldrich, St. Louis, MO) was used as a positive control in the screening.
Tox21 Assay Protocol Summary: CHO-ADRB2 cells were dispensed at 1,000/well in 4uL assay medium into white/solid 1536-well plates (Greiner Bio-One North America Inc., Monroe, NC) using a Multidrop Combi dispenser (ThermoFisher Scientific, Waltham, MA). The assay plates were incubated at 37C and 5% CO2 for an overnight (18-20hr). Then positive control and test compounds dissolved in DMSO were transferred to the assay plates at 23nL using a Pintool station (Wako, San Diego, CA). Following the compound and positive control transfer, 1uL agonist-stimulation mix containing 1nM Isoproterenol HCl, 100uM IBMX and 25uM Ro-20-1724 was added to each well of the assay plates using BioRAPTR Flying Reagent Dispenser (FRD, Beckman Coulter, Brea, CA). The assay plates were incubated at room temperature for 0.5hr. Then 2.5ul each d2-labled cAMP and anti-cAMP-cryptate solutions were added separately to each well of the assay plates using an FRD and the assay plates were incubated at room temperature for 1hr. The fluorescence signal was measured at two different wavelengths (665nm and 615nm) using an Envision plate reader (Perkin Elmer, Shelton, CT). Data were expressed as the ratio of 665 nm/615 nm.
On the technique in general: In qHTS, concentration-response curves come from the screen itself.
Take `CCCCCCC(CCCCCCCCCCC(=O)OCC(COC(C)=O)OC(C)=O)OC(C)=O` (stereo not given): the Potency result is “inactive”.
Same read-out and setting: under `O=C(O)c1cccc(Oc2ccccc2)c1` stands “inactive”; under `CC(=O)Nc1ccccc1C`, “inactive”; under `CCCCCCOC(=O)CCCCC(=O)OCCCCCC`, “inactive”.
For the compound `CCCCCCCCCCCCCCCCCC(=O)OCCCCCCCCCCCCCC(C)C`, the Potency entry was “inactive”.
Still for that read-out and setting: under `CCc1cccc(CC)c1N(COC)C(=O)CS(=O)(=O)O` stands “inactive”.
Turning to `CC12CCC(CC1=O)C2(C)C` (stereo not given), the Potency result is “inactive”.
Still for that read-out and setting: the value for `O=C1OC(=O)C2C3C=CC(C3)C12` (stereo not given) was “inactive”; that for `C[C@@H](CN1CC(=O)NC(=O)C1)N1CC(=O)NC(=O)C1` was “inactive”; that for `CN1CCN(c2cc3c(cc2F)c(=O)c(C(=O)O)cn3-c2ccc(F)cc2)CC1` was “inactive”.
Same read-out and setting: under `Cc1cccc2sc(N)nc12` stands “inactive”; under `CCCCCCCCCCCCCCCCCCOS(=O)(=O)O`, “inactive”.
Still for that read-out and setting: under `Nc1ccc(S(=O)(=O)NCc2ccccc2)cc1` stands “inactive”; under `CNCCc1ccccn1`, “inactive”; under `O=c1cccccc1O`, “inactive”.
For `CCCCCOC(=O)CCC`, the Potency entry was “inactive”.
On the same count and under the same terms, under `CCN(CC)C(=O)N(CC)CC` stands “inactive”.
The same measure, in the same setting: the value for `CC(C)=CCC/C(C)=C\C#N` was “inactive”; that for `C=CC(=O)OCC1CCCO1` (stereo not given) was “inactive”.
As for `CC(C)=CCC[C@@](C)(O)[C@H]1CC=C(C)CC1`, the Potency result is “inactive”.
On the same count and under the same terms, the value for `CC(=O)CC(=O)Nc1ccc(C)cc1C` was “inactive”; that for `CC1(C)S[C@@H]2[C@H](NC(=O)C(c3ccccc3)S(=O)(=O)O)C(=O)N2[C@H]1C(=O)O` (stereo not given in full) was “inactive”; that for `Cc1cc(NS(=O)(=O)c2ccc(N)cc2)nc(C)n1` was “inactive”.
Still for that read-out and setting: the value for `CC(=O)O[C@H]1C[C@@H]2CC[C@@H]3[C@H](CC[C@@]4(C)[C@H]3C[C@H]([N+]3(C)CCCCC3)[C@@H]4OC(C)=O)[C@@]2(C)C[C@@H]1N1CCCCC1` was “inactive”.
Consider `CC(C)(C#N)Nc1nc(Cl)nc(NC2CC2)n1`, for which the Potency result was “inactive”.
On to `C=C[Si](C)(C)Cl`, for which the activity change, negative = inhibition was 2.31% [at 8.39 µM].
`OCCCc1cccnc1`: the Potency result is “inactive”.
Still for that read-out and setting: the value for `Oc1ccc2c(c1)CCC2` was “inactive”; that for `CC(C(=O)O)c1cccc(Oc2ccccc2)c1` (stereo not given) was “inactive”.
On the same count and under the same terms, under `COC(=O)CCCC(=O)O` stands “inactive”; under `CCOC(=O)[C@H](CCc1ccccc1)N[C@@H](C)C(=O)N1Cc2cc(OC)c(OC)cc2C[C@H]1C(=O)O`, “inactive”.
In the case of `CC(=O)O[C@@H]1CC2CCC1(C)C2(C)C` (stereo not given in full), the Potency result is “inactive”.
Same read-out and setting: under `CCN(CC)CCOC(=O)C1(c2ccccc2)CCCC1` stands “inactive”; under `COC(=O)c1ccc(OC)cc1`, “inactive”.
On to `O=P(O)(O)C(O)(Cc1cccnc1)P(=O)(O)O`, for which the Potency entry is “inactive”.
`c1ccc(C[P+](c2ccccc2)(c2ccccc2)c2ccccc2)cc1`: the Potency result was “inactive”.
The same measure, in the same setting: under `C[C@H](CCC(=O)NCC(=O)O)[C@H]1CC[C@H]2[C@@H]3[C@H](O)C[C@@H]4C[C@H](O)CC[C@]4(C)[C@H]3C[C@H](O)[C@]12C` stands “inactive”; under `C=COC(=O)C(C)(CC)CCC(C)C` (stereo not given), “inactive”; under `N#C/C(=C1\SCC(c2ccccc2Cl)S1)n1ccnc1` (stereo not given), “inactive”.
As to `CN1CCN(c2c(F)cc3c(=O)c(C(=O)O)cn4c3c2SCC4)CC1`, the Potency result was “inactive”.
